# Bioassay records (PubChem BioAssay)
# This is a sample that favours compounds with a hit; in the whole collection about 2.9% have one here.
# Pol kappa inh: blocks human DNA polymerase kappa activity; 400,000 tested, 0.53% active; Potency, µM (top dose mostly 107 µM), for the others: top-dose activity, negative = inhibition, usual class: inhibitors; Q9UBT6; purified Pol kappa, fluorescent DNA synthesis assay, 10 min; further: potency means the concentration at half of the fitted maximal effect; on the % scale 0 is the no-effect control and ±100 the full control effect
#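 Readout: fluorescence, taken kinetically at 0 and 10 min. Conditions: 10 nM Pol kappa, 15 min RT compound preincubation, 50 nM substrate final. Controls: enzyme-free buffer wells.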
# Pol beta inh: blocks human DNA polymerase beta activity | P06746 | Pol beta primer extension/strand displacement, fluorescence kinetic | Potency, µM (top dose mostly 114 µM), without a hit: at the top dose activity change, negative = inhibition, most hits filed as inhibitors | 340,000 tested, 1.3% active | AID 485314; further: potency means the concentration at half of the fitted maximal effect; on the % scale 0 is the no-effect control and ±100 the full control effect
#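 Preincubation: enzyme (10 nM) with compound, 15 min, RT. Reaction: substrate added to 50 nM final. Reads: 0 and 10 min. Analysis: normalized, Hill fit.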
# PI5P4K alpha inh: inhibitors of human PI5P4K alpha. 330,000 tested, 1.2% active. max response, %. P48426. PI5P4Kalpha enzyme, ADP-Glo luminescence, 60 min; active compounds read low; active means max response of -50% or lower; inconclusive means between -30% and -50%; inactive means -30% or higher; further: value at the top dose of about 77 µM; on the % scale 0 is the no-effect control and ±100 the full control effect
#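 Luminescence from ADP-Glo served as readout of PI5P4Kalpha activity in a qHTS format. Reaction: enzyme, substrate, compound, ATP at 5 microM final, 60 min at RT.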
# ALOX12 inh: blocks human arachidonate 12S-lipoxygenase. AID 1671190. Potency, µM (titrated, usually from 108 µM), without a hit: at the top dose activity change, negative = inhibition, hits mostly inhibitors. P18054. 580,000 tested, 1.1% active. purified 12hLO, xylenol orange hydroperoxide absorbance; further: potency means the concentration at half of the fitted maximal effect; on the % scale 0 is the no-effect control and ±100 the full control effect
#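 Purified human 12hLO (150 nM final) in 25 mM Hepes, 0.01% Triton X-100, pH 7.0 was preincubated 15 min at room temperature with compound. Then 40 uM arachidonic acid was added, 30 min. Hydroperoxide was read by Fe-XO absorbance ratio 573/405 nm.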
# POLI inh: blocks human DNA polymerase iota activity; Q9UNA4; Pol iota fluorescent replication assay, 10 min; Potency, µM (top dose mostly 115 µM), for the others: at the highest dose activity, negative = inhibition, most hits filed as inhibitors; 390,000 tested, 1% active; AID 588590; further: potency means the concentration at half of the fitted maximal effect
#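 Pol iota at 10 nM preincubated 15 min with compounds at room temperature; reaction started with fluorescent substrate, 50 nM final. Fluorescence read kinetically at 0 and 10 min; buffer-only wells as negative control.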
# Pol eta inh: DNA polymerase eta (human) inhibition. Q9Y253. recombinant Pol eta, fluorescent DNA replication assay. Potency, µM (titrated, usually from 114 µM), for the others: top-dose activity change, negative = inhibition, most hits filed as inhibitors. 390,000 tested, 1.2% active; further: potency means the concentration at half of the fitted maximal effect; on the % scale 0 is the no-effect control and ±100 the full control effect
# Target sequence (Q9Y253 whole entry, looked up): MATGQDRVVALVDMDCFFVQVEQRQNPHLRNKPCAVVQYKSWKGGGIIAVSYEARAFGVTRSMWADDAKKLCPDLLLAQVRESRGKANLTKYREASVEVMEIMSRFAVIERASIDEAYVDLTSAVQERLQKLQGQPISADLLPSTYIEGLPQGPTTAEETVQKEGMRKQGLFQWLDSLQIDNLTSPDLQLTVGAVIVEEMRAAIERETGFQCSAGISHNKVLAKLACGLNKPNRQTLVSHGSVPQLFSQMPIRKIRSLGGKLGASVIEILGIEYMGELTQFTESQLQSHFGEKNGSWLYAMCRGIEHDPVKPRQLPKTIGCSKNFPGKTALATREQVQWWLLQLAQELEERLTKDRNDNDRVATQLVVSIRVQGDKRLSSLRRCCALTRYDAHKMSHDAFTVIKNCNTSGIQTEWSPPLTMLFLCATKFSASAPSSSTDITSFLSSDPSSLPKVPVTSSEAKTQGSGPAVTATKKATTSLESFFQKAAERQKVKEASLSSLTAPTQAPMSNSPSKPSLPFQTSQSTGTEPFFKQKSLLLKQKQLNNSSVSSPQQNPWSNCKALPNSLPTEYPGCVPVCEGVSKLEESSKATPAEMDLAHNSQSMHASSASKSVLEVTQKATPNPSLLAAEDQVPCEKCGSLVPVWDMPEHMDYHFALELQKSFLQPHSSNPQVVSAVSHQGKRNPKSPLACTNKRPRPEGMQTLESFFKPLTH
#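 Pol eta at 10 nM preincubated with compounds 15 min at room temperature; reaction started with fluorescent substrate (50 nM final) and read kinetically at 0 and 10 min.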
# ADP-Glo counter: interferes with ADP-Glo detection without enzyme present; shares compounds with PI5P4K alpha inh; ADP-Glo detection counter-screen, luciferase luminescence, no enzyme; Potency, µM (top dose mostly 76.9 µM), for inactives: at the top dose activity change, negative = inhibition, actives largely listed as inhibitors; 1,100 tested, under 10 active
# Numbers without * were called inactive; ? = inconclusive; nt = no result shown; [ ] = dose if it differs, or a comment. Unless noted, the call rests on the fitted dose curve; in most records, active means well fitted curve in the direction sought with a large enough effect; inconclusive means small, poorly fitted or top-dose-only effect, or another doubt; inactive means no such curve, though single readings can be large; an effect the other way counts as inactive or inconclusive.
SMILES,Pol kappa inh,Pol beta inh,PI5P4K alpha inh,ALOX12 inh,POLI inh,Pol eta inh,ADP-Glo counter
Cc1ccc2cccc(OCC(=O)Nc3ccc4c(c3)OCO4)c2n1,-4%,11%,-6,4%,163%,-4%,nt
COc1cc(/C=C/C(=O)c2ccccc2O)cc(OC)c1OC,-9%,-2%,3,2%,?,4%,nt
CC(C)COC(=O)c1ccccc1,nt,nt,nt,-2%[176 µM],nt,nt,nt
Cc1c(C)n(CCC(=O)O)c2ccccc12,-7%,0%,2,-3%,45%,-7%,nt
CCOC1=C2[C@H](c3ccc(CC)cc3)N(S(=O)(=O)c3ccc(C)cc3)C[C@H]2C(C#N)(C#N)C(C#N)(C#N)C1,nt,nt,?,-7%,nt,nt,nt
O=C(OCC(=O)N1N=C(c2ccc(Cl)cc2)CC1c1ccco1)c1cccnc1 (centres undefined),45µM*,nt,-71*,-58%,?,28µM*,-1%
Cn1c(=O)oc2cc(S(=O)(=O)Nc3ccccc3)ccc21,-8%,-7%,-55*,8%,69%,-6%,5%
Cc1oc2ccc(OCc3c(Cl)cccc3Cl)cc2c1C(=O)O,nt,nt,nt,-16%,nt,nt,nt
O=c1oc2cc(O)c(Cl)cc2c2ccccc12,-21%,45%,-28,-5%,3%,-16%,nt
CC(=O)Cn1nnc2sc(-c3ccccc3)cc2c1=O,-26%,?,-54*,?,-21%,?,3%
O=C(NCc1cccc(Cl)c1)c1cc2c(s1)CCN(C(=O)c1ccccc1)C2,nt,nt,nt,7%,nt,nt,nt
Cc1ccc(-n2nnc(-c3nsc(NC(=O)c4ccccc4)n3)c2C)cc1,-7%[60.1 µM],2%,nt,-29%,?,?,nt
CC(C)C/C=C(\C=O)c1ccccc1,nt,nt,nt,14%[176 µM],nt,nt,nt
COc1cccc(C(C)=NNc2ccc([N+](=O)[O-])cc2[N+](=O)[O-])c1OC,nt,nt,0,-7%,nt,-2%,nt
O=C(Cn1ncc(Cl)c(Cl)c1=O)c1ccc2c(c1)OCCO2,-21%,nt,-25,1%,?,?,nt
C[C@@H](C(=O)NCc1ccccc1)[C@@H]1C[C@@]1(C)[C@@H](NC(=O)OCc1ccccc1)c1ccccc1,10%,4%,-3,-1%,-2%,-16%,nt
COc1ccccc1NS(=O)(=O)c1ccc(C(=O)OCC(=O)NCc2ccco2)cc1,-34%,16µM*,-60*,?,?,?,-4%
COc1ccc(-c2nc(SCCOc3ccccc3Cl)n3[nH]c(=O)cc3n2)cc1,-21%,-31%,nt,?,-20%,-5%,nt
CC1Cc2ccccc2N1C(=O)COC(=O)CCc1nc2ccccc2c(=O)[nH]1 (centres undefined),-7%,?,-51*,-8%,9%,-8%,-3%
COc1ccc(S(=O)(=O)N(C(=O)c2ccco2)c2cc3sc(=O)oc3c3ccccc23)cc1,-14%,-8%,-61*,?,?,-12%,-8%
CCn1c(SCC(=O)NC(=O)NCc2ccco2)nc2sc(C)c(C)c2c1=O,?,20µM*,-51*,342%,28µM*,?,1%
O=C(Oc1cccc2c(O)cccc12)c1ccco1,-14%,nt,-54*,39%,?,-6%,0%
Cc1ccc(NC(=O)N2CCC(NC(=O)c3cccc(C)c3)CC2)cc1,-25%,-13%,-78*,?,?,13%,-5%
CCc1ccc(NC(=O)N2CCc3cc(S(=O)(=O)N4CCC(C)CC4)ccc32)cc1,nt,nt,nt,-35%,nt,nt,nt
CN(Cc1cn(-c2ccccc2)nc1-c1cc2ccccc2o1)C(=O)CCC(=O)O,1%,8%,-59*,-4%,32%,-18%,0%
SMILES,Pol kappa inh,Pol beta inh,PI5P4K alpha inh,ALOX12 inh,POLI inh,Pol eta inh,ADP-Glo counter
Cc1c(C(=O)Nc2ccc3c(c2)OCCO3)sc2ncnc(N3CCCCC3C)c12 (centres undefined),-3%,4%,nt,-1%,7%,-25%,-3%
CCc1sc(C(=O)Nc2ccc3c(c2)OCO3)cc1C,-33%,nt,-72*,?,?,?,5%
CC(C)C(NC(=O)c1ccccc1Br)c1ccccc1 (centres undefined),3%,-8%,5,-5%,43%,-1%,nt
O=C(CSc1nc(-c2ccccc2)cc(=O)[nH]1)N1CCc2ccccc21,-7%,?,-50*,-22%,?,2%,-5%
O=C(COc1ccc(Br)cc1)Nc1ccc(C(=O)Nc2ccccc2C(=O)O)cc1,-3%,2%,-58*,-11%,70%,?,4%
O=c1c(Cc2ccccc2)c(O)nc2n1CCS2,1%,36%,-55*,0%,6%,12%,4%
Cc1ccc2c3c(cccc13)-c1ccccc1C2=O,2%,-8%,20,3%,-5%,-8%,nt
Cc1ccc(C)c(-n2nnnc2SCc2nc3ccccc3o2)c1,nt,nt,nt,20%,nt,nt,nt
COc1ncccc1-c1nc(-c2c(C)noc2C)cc2cc(C(C)C)oc12,nt,nt,nt,-5%[176 µM],nt,nt,nt
CC(Oc1ccccc1F)C(=O)Nc1ccc(-c2nc3ccccc3o2)cc1 (centres undefined),nt,nt,nt,4%,nt,nt,nt
CC(C)(C)c1ccc(C(=O)O/N=C(\N)c2ccccn2)cc1,-7%,5%,-4,-20%,54%,-23%,nt
Cc1nc(-n2[nH]c(C)c(CCC(C)C)c2=O)sc1C(=O)Nc1ccccc1,nt,nt,nt,48%,nt,nt,nt
Cc1noc(C)c1S(=O)(=O)Nc1c(NC2CCCC2)c2ccccc2oc1=O,nt,nt,nt,8%,nt,nt,nt
Cc1scc(C(=O)NNC(=S)NCC2CCCO2)c1C (centres undefined),0%,-12%,1,306%[57.4 µM],16%,7%,nt
Cc1[nH]c(C(=O)NCCc2ccc(F)cc2)c(C)c1C(=O)OC(C)C,nt,nt,nt,-3%,nt,nt,nt
Cc1ccc(S(=O)(=O)NC(=O)c2ccc(F)cc2)c(C)c1,-3%,9%,1,?,2%,-3%,nt
COc1ccc2cc(C(=O)N(Cc3ccc(C)o3)C3CC3)[nH]c2c1,nt,nt,nt,26%,nt,nt,nt
COc1cccc(N2CCN(CC(=O)NC(=O)NCc3ccco3)CC2)c1,?,7.9µM*,-71*,236%,13µM*,79µM*,1%
O=C1c2sccc2-c2cccc3cccc1c23,nt,nt,1,0%,nt,-21%,nt
Cn1nc(C(C)(C)C)c([N+](=O)[O-])c1C(=O)Nc1ccccc1,-7%,0%,8,-14%,157%,-15%,nt
C[C@@H]1C[C@H](O)CCCCCC(=O)Cc2cc(O)cc(O)c2C(=O)O1,nt,nt,nt,-7%,nt,nt,nt
CC(=O)N1CCN(C(=O)c2cc(-c3ccco3)nc3ccccc23)CC1,nt,nt,nt,-101%,nt,nt,nt
Cn1cccc1CN1CCC2(CC1)CC(=O)N(c1ccccc1)c1ccccc1O2,nt,nt,nt,-16%,nt,nt,nt
